# Source: PubChem (National Center for Advancing Translational Sciences (NCATS))
# Sampled rows, rich in hits. Any-hit rate of the full collection: about 10%.
# Six1-Eya2 inh: qHTS Assay for Inhibitors of the Six1/Eya2 Interaction; AlphaScreen GST-Six1/His-Eya2 binding, biochemical; stronger effect = lower value; activity change, % (concentration not given with the values); 360,000 tested, 0.56% active; AID 651725, 2012; in the data active means activity change below about -65%; inconclusive means mostly about -30% to -63%
#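 Compounds are tested against tagged Six1 and Eya2 proteins bridged by glutathione donor and nickel acceptor beads; after a one-hour incubation at 37 °C without light, AlphaScreen emission is recorded.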
# BAZ2B inh: qHTS Assay for Inhibitors of BAZ2B | Bromodomain adjacent to zinc finger domain protein 2B (Homo sapiens), Q9UIF8 | AlphaScreen BAZ2B-H3K14Ac peptide displacement | Potency, µM (doses to about 114 µM), usual class: inhibitors | 360,000 tested, 4.4% active | AID 504333, 2011; further: nearly all actives have a fitted effect of over 60% in size
#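 AlphaScreen luminescence quantifies BAZ2B engagement of H3K14Ac peptide; the protein and biotinylated peptide are both at 50 nM final, buffer PBS pH 7.4 with 0.01% Tween-20, all steps at room temperature.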
# HP1b chromo inh: HTS for Inhibitors of HP1-beta Chromodomain Interactions with Methylated Histone Tails; Chromobox protein homolog 1 (Homo sapiens), P83916; AlphaScreen HP1-beta / biotin-H3K9me3 peptide binding; Potency, µM (titrated, usually from 114 µM), usual class: inhibitors; 390,000 tested, 0.56% active; further: nearly all actives have a fitted effect of over 70% in size
#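 Compound inhibition of the preformed complex between 50 nM HP1-beta and 50 nM biotinylated H3K9me3 peptide was read by AlphaScreen. Buffer was PBS pH 7.4 with 0.01% Tween-20. Incubations ran 30 min at room temperature, with 10 ug/mL donor/acceptor beads.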
# CtBP-E1A inh: qHTS Assay for Inhibitors of the CtBP/E1A Interaction; CtBP / adenovirus E1A interaction (AlphaScreen); AlphaScreen GST-E1A/His-CtBP binding, 1536-well; stronger effect = lower value; activity change, % (no concentration beside the values); 340,000 tested, 0.49% active; in the data active means activity change below about -65%; inconclusive means mostly about -30% to -63%
#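 In 5 uL wells, 23 nL compound meets equimolar GST-E1A and His-CtBP (5X stock 125 nM each) for 2 h, 37 °C. Beads (5X, 50 ug/mL) then 1 h, 37 °C, dark.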
# JMJD2A Tudor: qHTS Assay for Inhibitors of JMJD2A-Tudor Domain; AID 504339, 2011; Potency, µM (series often up to 114 µM), hits mostly inhibitors; 390,000 tested, 4.4% active; AlphaScreen JMJD2A-Tudor / H3K4me3 peptide binding; further: nearly all actives have a fitted effect of over 50% in size
# G9a inh: qHTS Assay for Inhibitors of Histone Lysine Methyltransferase G9a. AID 504332, 2011. 350,000 tested, 8.8% active. G9a H3K9 monomethylation, AlphaScreen, 2 h. Potency, µM (doses to about 102 µM), most hits filed as inhibitors; further: nearly all actives have a fitted effect of over 75% in size
#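 Enzyme 20 nM + cpd, 15 min RT; add b-H3K9 pep 500 nM / SAM 20 uM; 2 h RT; anti-H3K9me1 Ab 0.5 ug/mL + SA donor / anti-rabbit acceptor beads 20 ug/mL each, 10 min; AlphaScreen read.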
# A number is an active result; . = inactive; ? = inconclusive; / = no result given; [ ] = another dose, or the depositor's remark. Unless noted, the call rests on the fitted dose curve; in most records, active means well fitted inhibition curve with a large enough effect; inconclusive means small, poorly fitted or top-dose-only effect; inactive means no such curve, though single readings can be large or run the other way.
SMILES,Six1-Eya2 inh,BAZ2B inh,HP1b chromo inh,CtBP-E1A inh,JMJD2A Tudor,G9a inh
CCOC(=O)c1ccc(NC(=O)CSc2nc(C)cc(=O)[nH]2)cc1,.,50µM,?,.,45µM,?
COc1ccc(-c2nc(CCNC(=O)c3ccco3)cs2)cc1OC,.,.,.,.,.,?
Cc1ccc([C@H]2N[C@]3(CCCN(Cc4ccc(Br)cc4)C3=O)[C@H]3C(=O)N(Cc4ccccc4)C(=O)[C@@H]23)cc1,.,/,/,.,/,/
COc1ccc(-c2csc(C)n2)cc1,.,.,.,.,.,.
Cc1ccc(S(=O)(=O)N2CCN(c3nc(-c4cccs4)cc4ccccc34)CC2)cc1,/,/,.,/,.,/
Cc1ccccc1NC(=S)N(CCc1c(C)[nH]c2ccc(F)cc12)Cc1cccnc1,.,/,.,/,?,56µM
CCOc1cc2[nH]c(=O)n(CCCN3CCN(c4ccc(OC)cc4)CC3)c(=O)c2cc1OCC,.,?,.,.,?,10µM
CS(=O)(=O)N1CCN(S(=O)(=O)c2ccccc2[N+](=O)[O-])CC1,.,.,.,/,.[11.4 µM],.
CCOc1ccc(NS(=O)(=O)c2cc3c(cc2C)N(C)CCO3)cc1,.,.,.,.,?,.
COc1ccc2[nH]c3c(=O)n(Cc4ccc(C(=O)NCC5CCCO5)cc4)c(=S)[nH]c3c2c1 (centres undefined),.,?,.,/,10µM,1.3µM
COc1ccc(C)cc1N=Nc1ccc(O)c2ncccc12,-95,18µM,7.9µM,/,8.9µM,10µM
O=C1OCC(CO)(CO)N=C1NNc1ccccc1[N+](=O)[O-],.,.,.,.,.,?
Cc1ccc(C(C)C)c(OCCCN(C)Cc2ccccc2)c1,.,?,?,.,22µM,10µM
O=C(O)CS(=O)(=O)CC(=O)O,.,79µM,.,.,?,?
O=C(O)c1cc(NN=Nc2cccc(S(=O)(=O)O)c2)cc([N+](=O)[O-])c1,.,.,.,/,.,.
COc1ccc(N2CCN(Cc3nnnn3C3CCCCC3)CC2)cc1,.,.,?,.,.,50µM
Cc1ccc(-n2cccc2/C=C2/C(=N)N3C(=NC2=O)SN=C3S(C)(=O)=O)cc1Cl,.,45µM,.,.,45µM,50µM
CC(=O)N(CCCN1CCOCC1)Cc1ccncc1,.,?,.,.,.[11.4 µM],50µM
COc1cccc(CN2CCC(C(=O)N3CCN(c4ccccc4F)CC3)CC2)c1,.,.,?,.,8.9µM,10µM
COc1ccccc1/C=C/C=N/n1c(C2CCCCC2)n[nH]c1=S,.,.,?,.,?,3.2µM
NC(=O)CC(NC(=S)NCc1ccccc1)C(=O)O (centres undefined),.,.,.,.,.,71µM
CCc1ccc(OC(C)c2nc(-c3ccc(-n4cccc4)cc3)no2)cc1 (centres undefined),/,.,.,/,.,.
Cc1ccccc1-c1nnc(CN2CCN(C(=O)c3ccco3)CC2)o1,.,.,.,.,.,?
Cc1ccc(-c2ccc(/C=C/C(=O)c3ccccc3)o2)cc1,.,?,.,.,.,.
CC(=O)c1cccc(NC(=O)CN(C)S(=O)(=O)c2ccccc2)c1,.,.,.,/,.,.[12.7 µM]
SMILES,Six1-Eya2 inh,BAZ2B inh,HP1b chromo inh,CtBP-E1A inh,JMJD2A Tudor,G9a inh
O=C(c1ccc(CS(=O)c2ccccc2Cl)o1)N1CCN(c2ccccn2)CC1 (centres undefined),.,.,.,/,.,89.1µM
CC(=O)NCCNc1ncncc1-c1ccccc1C,/,/,/,/,/,.[0.501 µM]
CCCNC(=O)c1cc(C2CCCN(C(=O)c3cc(F)ccc3C)C2)on1 (centres undefined),.,/,/,.,/,/
CCN(CC)c1nc(N)c2c(N)n(-c3ccccc3C)c(=S)c(C#N)c2c1C#N,?,.,?,?,40µM,.[2.33 µM]
O=C1CC(NS(=O)(=O)c2cccs2)CN1c1ccccc1 (centres undefined),.,.,.,.,.,.[2.33 µM]
COc1ccc(S(=O)(=O)N2CCN(Cc3cccc(F)c3)CC2)cc1,.,/,?,.,3.16µM,/
CCOCCCNC(=O)c1ccc2c(=O)n(CCc3ccccc3)c(=O)[nH]c2c1,/,.,.,/,.,.
CCc1noc(C)c1C(=O)OCC(=O)Nc1nc(-c2ccc(F)c(F)c2)cs1,.,.,.,.,.,.[12.7 µM]
Clc1ccccc1-c1nn2c(-c3ccccn3)nnc2s1,.,79.4µM,?,.,?,?
CCn1c(SCC(=O)Nc2nc(-c3ccc(C)cc3)cs2)nnc1-c1ccccc1,.,.,.,.,.,.
CC(CC(=O)N(CCC1=CCCCC1)c1c(N)n(Cc2ccccc2)c(=O)[nH]c1=O)c1ccccc1 (centres undefined),.,.,.,.,.,?
CCOc1ccc(C(=O)Nc2cc3c(cc2N2CCCC2)n(CC)c(=O)n3CC)cc1OCC,.,?,.,.,.,45µM
CN(C)C(CNC(=O)c1ccc(Br)cc1)c1ccco1 (centres undefined),.,.,.,.,.,.
COc1ccccc1C(=O)Nc1ccc(S(=O)(=O)Nc2nccs2)cc1,.,.,.,.,.,?
Cc1ccc(C)n1N1C(=O)/C(=C\c2ccc(Cl)cc2)SC1=S,.,2.82µM,.,.,39.8µM,?
Cc1cccc(C)c1-n1ncc(C(=O)N2CCN(c3ccccn3)CC2)c1C1CCN(C(=O)OC(C)(C)C)CC1,/,.,.,/,.,.
COc1cccc(NC(=O)CSc2nnc(Cc3cccs3)n2-c2ccc(C)cc2)c1,.,.,.,.,.,.
CCn1nnnc1SCC(=O)NC1CCCC1,.,?,.,.,.,.[0.501 µM]
OCCN1CCN(CC/C=C2/c3ccccc3Sc3ccc(Cl)cc32)CC1,.,?,.,.,?,15.8µM
NC(=NCCC[C@H](N)C(=O)O)NO,/,/,/,/,/,.[12.7 µM]
N#CC1=C(N)SC(N)=C(C#N)C1c1ccnc2ccccc12,.,?,.,.,56µM,2.5µM
C(=N\n1cnnc1)/c1cccs1,.,.,.,.,.,.[12.7 µM]
O=C(CSc1nc2c([nH]c3ccccc32)c(=O)n1-c1ccccc1F)Nc1cccc(C(F)(F)F)c1,/,.,.,/,.,.
COc1ccc(NC(=O)c2ccccc2)c([N+](=O)[O-])c1,.,?,.,.,.,79.4µM
O=C(c1ccc(NS(=O)(=O)c2ccc(F)cc2)cc1)N1CCN(c2ccccc2O)CC1,.,.,.,.,.,.
COc1cccc(C(=O)NCCS(=O)(=O)N2CCCC2)c1,.,.,.,.,.,31.6µM
